Here are results for 34 molecules from the supplement of paper PMC7156485.

What all share (conditions): concentration: 10 µM; 24 h
Assay [1] deals with HCC1569. Put plainly: cell number relative to DMSO (% of DMSO); higher = more cells (less growth inhibition / toxicity). The method in brief: (§1)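 H1.0 nuclear intensity or cell number is stated as percent of the plate control, based on the median of replicates, and HCC1569 values were smoothed for positional effects. These came from HCC1569 and TDF cells treated with compounds at 10 µM for 24 h at 37 °C in triplicate, then fixed in 3.7% formaldehyde and stained with a rabbit anti-H1.0 antibody, an AlexaFluor 647 secondary and DAPI.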

For assay [2], the system named is TDF. Described as above. In a few lines:
as §1

Assay [3] has as its system TDF. As to the kind of experiment: H1.0 immunofluorescence intensity relative to DMSO (% of DMSO); higher = stronger H1.0 induction, active = 120 or more. In a few lines: as §1
Assay [4] has as its system HCC1569. As to the kind of experiment: H1.0 immunofluorescence intensity relative to DMSO (% of DMSO); higher = stronger H1.0 induction, active = 140 or more. In a few lines: as §1
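Wherever H1.0 immunofluorescence intensity relative to DMSO is given: TDF is a line of transformed human dermal fibroblasts of mesenchymal origin.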
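Wherever cell number relative to DMSO is given: TDF denotes transformed human dermal fibroblasts of mesenchymal origin.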

Turning to `CCCCCC=CC=CC(CCCCCCCC(=O)O)OO` (stereo unspecified), the cell number was 101 in the assay on HCC1569 [1] and 94 with TDF [2]. Also, the H1.0 immunofluorescence intensity is 100 (inactive) with TDF [3] and 94.9 (inactive) in the assay with HCC1569 [4].
As for `COc1cc2c(cc1O)CC1c3c(cc(O)c(OC)c3-2)CCN1C` (stereo unspecified) [Boldine], the cell number with HCC1569 [1] and in the assay on TDF [2] was 103 each time. For the same molecule, the H1.0 immunofluorescence intensity was 105 (inactive) in the assay with TDF [3] and 99.9 (inactive) with HCC1569 [4].
With `COc1ccc2c(c[n+](C)c3c4cc5c(cc4ccc23)OCO5)c1OC.[Cl-]` [Chelerythrine], the cell number with HCC1569 [1] was 114; with TDF [2], 17.4. Further, the results for the H1.0 immunofluorescence intensity in the assay with TDF [3] and with HCC1569 [4] were 139 (active) and 96.2 (inactive), respectively.
On to `CN1C2CCC1CC(OC(c1ccccc1)c1ccccc1N)C2` (stereo unspecified) [Aminobenztropine], for which the cell number in the assay with HCC1569 [1] is 103; in the assay with TDF [2], 97.9. Besides, the H1.0 immunofluorescence intensity with TDF [3] is 94.1 (inactive); in the assay with HCC1569 [4], 90.2 (inactive).
Regarding `CC[N+](CC)(CC)CC.[Cl-]` [Tetraethylammonium chloride], the cell number came to 101 in the assay on HCC1569 [1] and 108 in the assay with TDF [2]. For the same molecule, the H1.0 immunofluorescence intensity in the assay with TDF [3] is 90.2 (inactive); with HCC1569 [4] it was 108 (inactive).
For `CS(=N)(=O)CCC(N)C(=O)O` [L-Methionine sulfoximine] the same measures were 103, 94, 92.5 (inactive) and 98.4 (inactive).
On the same counts, the results for `COc1cc2c(c(OC)c1OC)-c1ccc(SC)c(=O)cc1C(NC(C)=O)CC2` (stereo unspecified) [Thiocolchicine] are 59.6, 10.7, 187 (active) and 155 (active).
For `CC1CCCC=CC2CC(O)CC2C(O)C=CC(=O)O1` (stereo unspecified) [Brefeldin A], the figures for the cell number in the assay with HCC1569 [1] and in the assay on TDF [2] were 68.2 and 52.6, respectively. Further, the H1.0 immunofluorescence intensity in the assay with TDF [3] is 132 (active); in the assay on HCC1569 [4], 208 (active).
For the molecule `CC1=C2C(=O)C3C(CC=C4CC(O)CCC43C)C2CCC12OC1CC(C)CNC1C2C` (stereo unspecified) [Jervine], the results for the cell number in the assay with HCC1569 [1] and in the assay with TDF [2] were 97.9 and 104, respectively. For the same molecule, the H1.0 immunofluorescence intensity in the assay with TDF [3] was 94.3 (inactive); in the assay with HCC1569 [4], 92 (inactive).
With `CN(C(=O)Cc1ccc(Cl)c(Cl)c1)C(CN1CCCC1)c1cccc(OCC(=O)O)c1.Cl` (stereo unspecified) [ICI 204,448 hydrochloride], the cell number in the assay with HCC1569 [1] and with TDF [2] was 104 throughout. Besides, the figures for the H1.0 immunofluorescence intensity in the assay on TDF [3] and with HCC1569 [4] were 89.4 (inactive) and 92.8 (inactive), respectively.
Consider `CCC1=CC2CN3CCc4c([nH]c5ccccc45)C(C(=O)OC)(C2)C13` (stereo unspecified) [Catharanthine], for which the cell number came out at 104 in the assay with HCC1569 [1] and 94.7 with TDF [2]. Besides, the H1.0 immunofluorescence intensity in the assay on TDF [3] was 102 (inactive); in the assay on HCC1569 [4] it was 92.1 (inactive).
For `CC12CCC(O)CC1CCC1C2CCC2(C)C(C(=O)CO)CCC12` (stereo not drawn) [3-alpha,21-Dihydroxy-5-alpha-pregnan-20-one], the figures for the cell number in the assay with HCC1569 [1] and in the assay with TDF [2] were 102 and 89, respectively. Further, the H1.0 immunofluorescence intensity was 98.8 (inactive) in the assay with TDF [3] and 87 (inactive) in the assay on HCC1569 [4].
On the same counts, the results for `O=P1(N(CCCl)CCCl)NCCCO1` (stereo unspecified) [Cyclophosphamide] are 107, 95.5, 101 (inactive) and 101 (inactive).
For `CC(=O)C1CCC2C3CCC4CC(O)CCC4(C)C3C(=O)CC12C` (stereo not drawn) [5alpha-Pregnan-3alpha-ol-11,20-dione] the same measures were 107, 108, 94.1 (inactive) and 98.7 (inactive).
For the molecule `Br.NC1CCc2cc(O)c(O)cc2C1` (stereo unspecified) [6,7-ADTN hydrobromide], the cell number in the assay with HCC1569 [1] turned out to be 104; in the assay on TDF [2] it was 103. The H1.0 immunofluorescence intensity in the assay on TDF [3] was 93.1 (inactive); in the assay on HCC1569 [4], 92.4 (inactive).
Consider `COC(=O)C(N)CCCN=C(N)N[N+](=O)[O-].Cl` [NG-Nitro-L-arginine methyl ester hydrochloride], for which the figures for the cell number in the assay on HCC1569 [1] and in the assay on TDF [2] were 103 and 109, respectively. In addition, the values for the H1.0 immunofluorescence intensity with TDF [3] and in the assay on HCC1569 [4] were 89.9 (inactive) and 92.5 (inactive), respectively.
For `CCCC[N+]1(C)C2CC(OC(=O)C(CO)c3ccccc3)CC1C1OC12.[Br-]` (stereo unspecified) [Scopolamine N-butylbromide] the same measures were 99.1, 111, 93.6 (inactive) and 88.1 (inactive).
Regarding `CC=C(C)C(=O)OC1CCC2(C)C3CCC4C5(O)CC(O)C6(O)C(CN7CC(C)CCC7C6(C)O)C5(O)CC42OC13O` (stereo unspecified) [Cevadine], the cell number with HCC1569 [1] is 99.9; in the assay with TDF [2] it was 99.4. Besides, the H1.0 immunofluorescence intensity with TDF [3] was 96.4 (inactive); in the assay on HCC1569 [4], 93 (inactive).
Regarding `O=C(O)C=CC(=O)O.O=C(O)C=CC(=O)O.c1ccc2nc(N3CCNCC3)ccc2c1` [Quipazine dimaleate], the cell number in the assay with HCC1569 [1] was 97.5; in the assay with TDF [2] it was 103. The H1.0 immunofluorescence intensity with TDF [3] is 90 (inactive); with HCC1569 [4] it was 112 (inactive).
For the molecule `CC1(C)CCCC(C)(C)N1[O]`, the figures for the cell number in the assay with HCC1569 [1] and in the assay with TDF [2] were 99.1 and 96.8, respectively. Moreover, the H1.0 immunofluorescence intensity with TDF [3] was 100 (inactive); in the assay on HCC1569 [4], 99.1 (inactive).
With `O=[N+]([O-])C=Cc1ccc2c(c1)OCO2` [Syk Inhibitor III], the cell number in the assay with HCC1569 [1] came to 37.1; in the assay with TDF [2] it was 33.2. In addition, the H1.0 immunofluorescence intensity is 122 (active) in the assay on TDF [3] and 99.6 (inactive) in the assay on HCC1569 [4].
With `CC(N)C(=O)OC(C)(C)Cc1ccc(Cl)cc1.Cl` (stereo unspecified) [Alaproclate hydrochloride], the cell number in the assay on HCC1569 [1] was 102; in the assay with TDF [2], 111. Besides, the H1.0 immunofluorescence intensity in the assay with TDF [3] was 88.2 (inactive); with HCC1569 [4], 88.6 (inactive).
For `C=CCN1CCC23c4c5ccc(O)c4OC2C(=NN=C2CCC4(O)C6Cc7ccc(O)c8c7C4(CCN6CC=C)C2O8)CCC3(O)C1C5` (stereo unspecified) [Naloxonazine] the same measures were 99.6, 89, 105 (inactive) and 117 (inactive).
With `C#CCN(C)C(C)Cc1ccccc1.Cl` [(R)-(-)-Deprenyl.HCl], the values for the cell number in the assay with HCC1569 [1] and in the assay with TDF [2] were 104 and 103, respectively. Also, the H1.0 immunofluorescence intensity with TDF [3] is 97.8 (inactive); in the assay on HCC1569 [4], 101 (inactive).
Take `COc1ccc2c(c1)C(=Cc1cnc[nH]1)C(=O)N2`: the values for the cell number in the assay on HCC1569 [1] and with TDF [2] were 72.4 and 49.2, respectively. The H1.0 immunofluorescence intensity is 98.1 (inactive) in the assay on TDF [3] and 107 (inactive) with HCC1569 [4].
On the same counts, the results for `CCN1CC2(C)CCC(OC)C34C5CC6CCC(O)(C5C(=O)O6)C(C(O)C23)C14` (stereo unspecified) [Heteratisine] are 103, 105, 96.1 (inactive) and 88.3 (inactive).
With `CCCN(CCC)C1CCc2cccc(O)c2C1` (racemic), the cell number worked out at 101 with HCC1569 [1] and 88.4 with TDF [2]. Besides, the H1.0 immunofluorescence intensity with TDF [3] was 98 (inactive); in the assay with HCC1569 [4], 86.9 (inactive).
On to `C[N+]1(C)C2CCC1CC(OC(=O)C(CO)c1ccccc1)C2.O=[N+]([O-])[O-]` (stereo unspecified) [Atropine methyl nitrate], for which the cell number in the assay on HCC1569 [1] turned out to be 101; in the assay on TDF [2] it was 113. For the same molecule, the H1.0 immunofluorescence intensity with TDF [3] was 94.9 (inactive); in the assay on HCC1569 [4] it was 89.7 (inactive).
For `CN1C2CCC1CC(O)C2` (stereo unspecified) [Tropine], the cell number in the assay on HCC1569 [1] was found to be 102; in the assay with TDF [2], 104. Moreover, the results for the H1.0 immunofluorescence intensity in the assay on TDF [3] and in the assay with HCC1569 [4] were 96.1 (inactive) and 90 (inactive), respectively.
For `CC(C)(OO)c1ccccc1` [Cumene hydroperoxide] the same measures were 101, 113, 105 (inactive) and 99.6 (inactive).
For `CCCCc1ccc(C(=O)O)nc1` [Fusaric acid], the figures for the cell number with HCC1569 [1] and with TDF [2] were 105 and 110, respectively. In addition, the H1.0 immunofluorescence intensity with TDF [3] was 90.2 (inactive); with HCC1569 [4], 88.6 (inactive).
Regarding `CC1CCC2C(C)C3CCC4(O)C(CC5C4CC(=O)C4CC(=O)CCC45C)C3CN2C1` (stereo unspecified) [Sevedindione], the cell number was determined as 99.8 in the assay with HCC1569 [1] and 110 in the assay on TDF [2]. The H1.0 immunofluorescence intensity was 91.7 (inactive) in the assay with TDF [3] and 85 (inactive) in the assay with HCC1569 [4].
As to `C[Se]CC(N)C(=O)O.Cl` (stereo unspecified) [Se-(methyl)selenocysteine hydrochloride], the cell number came out at 99.6 with HCC1569 [1] and 90.3 with TDF [2]. Also, the H1.0 immunofluorescence intensity was 99 (inactive) in the assay with TDF [3] and 98.1 (inactive) with HCC1569 [4].
With `NC(=NN=Cc1ccc(-c2cccc([N+](=O)[O-])c2)o1)N[N+](=O)[O-]` [ERK Inhibitor III], the cell number in the assay with HCC1569 [1] turned out to be 102; in the assay on TDF [2] it was 101. The H1.0 immunofluorescence intensity with TDF [3] was 95.3 (inactive); in the assay with HCC1569 [4], 102 (inactive).
